The source of these data is PubChem BioAssay (NCATS).

Values without a mark were called inactive. Records with an inconclusive call do not appear. Active and inactive are the calls of the source. The call rests on the fitted dose curve; in most records, active means well fitted curve in the direction sought with a large enough effect; inconclusive means small, poorly fitted or top-dose-only effect, or another doubt; inactive means no such curve, though single readings can be large; an effect the other way counts as inactive or inconclusive.

Assay [1] has as its system Zika virus NS2B-NS3 protease (linked construct). Put plainly: Primary screen NINDS Rhodamine qHTS for Zika virus inhibitors (AID 1347160). Further: nearly all actives have a fitted effect of over 55% in size. On activity change, negative = inhibition: on the % scale 0 is the no-effect control and ±100 the full control effect. In short, it runs like this:
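Rhodamine110-peptide cleavage (1.5 µM substrate) by 25 nM linked NS2B-NS3 enzyme at pH 8.0 (Tris, Tween 20), after 15 min RT preincubation with compounds; 15-min fluorescence change normalized to controls and Hill-fitted.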
On the technique in general: Quantitative high-throughput screening tests each substance at several concentrations.

Assay [2] addresses Calcium and integrin-binding protein 1 (Homo sapiens) (UniProt Q99828). In words: Primary qHTS for Identification of Calcium Integrin Binding Protein 1 (CIB1) Competitor (AID 1508620).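 Further: GST tagged CIB1 binding a fluorescein labelled alphaIIb integrin peptide tracer; top concentration of the series differs between compounds; on the % scale 0 is the no-effect control and ±100 the full control effect.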 In short, it runs like this:
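Fluorescence polarization competition: CIB1-GST (1 uM final) preincubated with compound 15 min at room temperature, then FITC-labeled alphaIIb peptide (100 nM final) added for another 15 min. Polarization read at Ex 480/Em 540.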

The nature of assay [3]: Primary qHTS for inhibitors of nuclear receptor binding SET domain protein 2 (NSD2) in an isogenic RCH-ACV NSD2 p.E1099K mutant (9B) (AID 1645876). Further: nearly all actives have a fitted effect of over 70% in size. Further: potency means the concentration at half of the fitted maximal effect.
Assay [4] addresses Glutathione peroxidase 1 (Homo sapiens) (UniProt P07203). In words: Primary qHTS Assay for Inhibitors of Recombinant Selenoprotein Glutathione Peroxidase 1 (GPX1) (AID 1845191). Further: nearly all actives have a fitted effect of over 65% in size. On activity, negative = inhibition: on the % scale 0 is the no-effect control and ±100 the full control effect. In outline:
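GPX1 10 nM, GR 100 nM, GSH 1 mM, NADPH 0.5 mM, CHP 0.5 mM (final). 30-min cpd preincubation, RT. Ex340/Em450 read t=0, t=15 min.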

The target of assay [5] is Phospholipid hydroperoxide glutathione peroxidase GPX4 (Homo sapiens) (UniProt P36969). Put plainly: Primary qHTS Assay for Inhibitors of Recombinant Selenoprotein Glutathione Peroxidase 4 (GPX4) (AID 1845192). Further: on the % scale 0 is the no-effect control and ±100 the full control effect; nearly all actives have a fitted effect of over 65% in size. In short, it runs like this:
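qHTS, GR-coupled: GPX4 200 nM + cpd 30 min RT → GSH 1 mM, NADPH 0.5 mM, GR 100 nM → CHP 0.5 mM start; fluor 340/450 at t0 and t15 min; no-enzyme wells as control.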

Assay [6] has as its target Luciferin 4-monooxygenase (Photinus pyralis) (UniProt P08659). In words: Primary firefly luciferase (FLuc) qHTS assay for identification of artifact compounds. (AID 1845220). Further: nearly all actives have a fitted effect of over 60% in size.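 On activity change, negative = inhibition: plate controls were DMSO vehicle for no effect and no enzyme for full effect.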 As to conditions: outcome: dose series up to 54.1 µM unless noted. In outline:
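Reaction readout was CCD-imaged luminescence, taken 5 min after adding 10 nM purified firefly enzyme to compound-treated wells holding 10 uM luciferin and ATP in pH 7.6 buffer.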

Assay [7] can be described thus: Primary fluorescence-based thiol-reactive (MSTI) qHTS assay for identification of artifact compounds. (AID 1845221).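 Further: thiol-reactive compounds lower the probe fluorescence signal; nearly all actives have a fitted effect of over 65% in size.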 In outline: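 In PBS pH 7.4 with 2% DMSO, each compound met 4 uM MSTI for one hour at ambient temperature, shielded from light, before fluorescence detection.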
Assay [8] has as its system Nanoluciferase (engineered Oplophorus gracilirostris luciferase). In words: Primary Nanoluciferase (NLuc) qHTS assay for identification of artifact compounds. (AID 1845222).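 Further: NLuc secreted into diluted conditioned medium of S16 cells.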 In short, it runs like this: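 Concentration-response data were obtained by luminescence after 5 min with Nano-Glo substrate at 1:100. The enzyme was diluted S16 NLuc-expressing cell medium, preincubated with compound for 15 min at RT. Curves were fitted with a 4-parameter Hill model.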

The subject of the next assay is CRL-7250. Put plainly: Cytotoxic Profiling of Annotated Libraries Using Quantitative High-Throughput Screening (AID 1296008). Further: nearly all actives have a fitted effect of over 60% in size. Further: potency means the concentration at half of the fitted maximal effect. On max response: on the % scale 0 is the no-effect control and ±100 the full control effect. As to conditions: Five cell lines viability, CellTiter-Glo ATP luminescence, 48-72 h; max response: active compounds read low. In short, it runs like this: (§1)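 Compounds were pin-transferred onto cells and incubated 48 or 72 hr at 37 degree Celsius, 95% humidity. CellTiter-Glo was added, plates sat 10 min at room temperature, then ATP-coupled luminescence was imaged as the viability read-out.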
On the technique in general: In ATP-based viability assays light output follows the ATP content of the culture.

The test system of a further assay is HEK293. Described as above. As to conditions: Five cell lines viability, CellTiter-Glo ATP luminescence, 48-72 h; max response: active compounds read low. In short, it runs like this: as §1
The next assay deals with HaCat. The description is as above. The conditions noted are these: Five cell lines viability, CellTiter-Glo ATP luminescence, 48-72 h; max response: active compounds read low. In outline: as §1
For another assay, the system named is NIH3T3. Described as above. The conditions noted are these: Five cell lines viability, CellTiter-Glo ATP luminescence, 48-72 h; max response: active compounds read low. In short, it runs like this:
as §1

For the next assay, the system named is C33A. In words: Primary qHTS to identify gynecologic anti-cancer compounds using libraries of approved drugs and bioactive compounds (AID 1345084). Further: nearly all actives have a fitted effect of over 55% in size. Further: potency means the concentration at half of the fitted maximal effect. As to conditions: Gynecologic cancer cell panel viability, ATPlite luminescence, 48 h; series mostly up to 57.5 µM. In short, it runs like this: (§2)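 Five-concentration response, 48 h; readout is ATP-driven luciferase luminescence.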

The subject of another assay is CASKI. Described as above. The conditions noted are these: Gynecologic cancer cell panel viability, ATPlite luminescence, 48 h; series mostly up to 57.5 µM. In short, it runs like this:
as §2

The next assay has as its system Es-2. The description is as above. As to conditions: Gynecologic cancer cell panel viability, ATPlite luminescence, 48 h; series mostly up to 57.5 µM. In short, it runs like this: as §2
The next assay has as its system Hek293T. The assay is described as above. As to conditions: Gynecologic cancer cell panel viability, ATPlite luminescence, 48 h, control line for the selectivity index; series mostly up to 57.5 µM. In outline: as §2
The subject of the next assay is OV90. The description is as above. The conditions noted are these: Gynecologic cancer cell panel viability, ATPlite luminescence, 48 h; series mostly up to 57.5 µM. In outline:
as §2

In another assay the test system is PA-1. The description is as above. As to conditions: Gynecologic cancer cell panel viability, ATPlite luminescence, 48 h; series mostly up to 57.5 µM. In short, it runs like this: as §2
In a further assay the test system is Tov-21-G. The description is as above. As to conditions: Gynecologic cancer cell panel viability, ATPlite luminescence, 48 h; series mostly up to 57.5 µM. In short, it runs like this: as §2
In another assay the test system is Tov112D. The description is as above. The conditions noted are these: Gynecologic cancer cell panel viability, ATPlite luminescence, 48 h; series mostly up to 57.5 µM. In outline: as §2

Chain of Phospholipid hydroperoxide glutathione peroxidase GPX4 (Homo sapiens) (P36969 whole entry, looked up): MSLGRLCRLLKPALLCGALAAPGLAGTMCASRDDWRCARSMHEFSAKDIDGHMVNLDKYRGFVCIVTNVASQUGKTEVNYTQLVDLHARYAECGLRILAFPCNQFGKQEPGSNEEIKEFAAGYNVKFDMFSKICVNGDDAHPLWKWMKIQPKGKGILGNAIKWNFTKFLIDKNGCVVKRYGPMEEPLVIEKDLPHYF
Chain of Glutathione peroxidase 1 (Homo sapiens) (P07203 whole entry, looked up): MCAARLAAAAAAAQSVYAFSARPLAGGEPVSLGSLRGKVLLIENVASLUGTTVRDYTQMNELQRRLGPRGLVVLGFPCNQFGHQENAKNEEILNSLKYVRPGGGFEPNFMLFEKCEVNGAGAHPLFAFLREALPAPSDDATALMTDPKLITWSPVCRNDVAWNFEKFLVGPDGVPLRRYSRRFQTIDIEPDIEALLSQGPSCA
Chain of Calcium and integrin-binding protein 1 (Homo sapiens) (Q99828 whole entry, looked up): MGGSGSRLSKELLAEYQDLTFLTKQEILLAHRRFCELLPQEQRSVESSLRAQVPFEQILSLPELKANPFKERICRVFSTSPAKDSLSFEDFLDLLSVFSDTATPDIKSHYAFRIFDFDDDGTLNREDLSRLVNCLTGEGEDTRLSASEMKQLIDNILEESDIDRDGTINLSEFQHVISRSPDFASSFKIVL

For `Cc1c(Cl)c(OCC(=O)N2CCN(C)CC2)nc2sc(C(=O)NC3CC3)c(N)c12`, the Potency result in assay [1], in assay [2], in assay [3], in assay [4], in [5] and in assay [7] was “inactive” in each case. Also, the Potency entry (in assay [8]; in the assay on C33A; in the assay on CASKI; with Es-2; in the assay on Hek293T; with OV90) was “inactive” in each case. Moreover, the Potency entry in the assay with PA-1, in the assay on Tov-21-G and in the assay on Tov112D was “inactive” each time. For the same compound, the result in assay [6] was inactive. Moreover, the max response with CRL-7250 is -0.463%; in the assay with HEK293, -7.33%; in the assay with HaCat, -0.624%; with NIH3T3 it was 0.637%.
In the case of `CC[C@H]1C2CC3[C@@H]4N(C)c5ccccc5[C@]45C[C@@H]([C@H]2[C@H]5O)N3[C@@H]1O`, the Potency entry (in assay [1]; in [3]; in assay [4]; in assay [5]; in assay [8]; in the assay on C33A) was “inactive” throughout. Further, the Potency result in the assay on CASKI, in the assay with Es-2, in the assay on Hek293T, in the assay with OV90, in the assay with PA-1 and in the assay with Tov-21-G was “inactive” throughout. The Potency entry in the assay with Tov112D was “inactive”. In addition, the outcome in [6] was inactive. Further, the max response was -2.01% with CRL-7250, 0.828% with HEK293 and 4.96% with HaCat.
`C=CCN1CC[C@]23c4c5ccc(O)c4O[C@H]2[C@@H](O)CC[C@@]3(O)[C@H]1C5`: the Potency entry in [2], in [3], in assay [4], in assay [5], in assay [7] and in assay [8] was “inactive” in each case. In addition, the Potency result in the assay on C33A, in the assay with CASKI, in the assay on Es-2, in the assay with Hek293T, in the assay on OV90 and in the assay on PA-1 was “inactive” in each case. In addition, the Potency result in the assay with Tov-21-G and in the assay with Tov112D was “inactive” each time. Also, the compound was classed as inactive in [6]. For the same compound, the max response in the assay on CRL-7250 was -15.6%; in the assay with HEK293, -13.2%; in the assay on HaCat, 3.65%; in the assay with NIH3T3, -28.6%.
For the compound `CC1=C[C@H]2O[C@@H]3C[C@H]4OC(=O)/C=C/C=C/C(=O)OCC/C(C)=C/C(=O)OC[C@@]2(CC1)[C@]4(C)[C@]31CO1`, the Potency result in [1], in assay [2], in [4], in assay [5], in assay [7] and in assay [8] was “inactive” throughout. The Potency was 5.6 nM (active) in assay [3]; 25.2 nM (active) with CRL-7250; 8 nM (active) with HEK293; 112 nM (active) in the assay on HaCat; 28.2 nM (active) with NIH3T3; 112 nM (active) in the assay with CASKI. In addition, the Potency with Es-2 was 25.1 nM (active); in the assay with PA-1 it was 70.8 nM (active); in the assay with Tov-21-G, 89.1 nM (active). The outcome in assay [6] is “inactive [at 25.7 µM]”.
Regarding `COC1CC(O[C@H]2CC[C@]3(C=O)C4CC[C@]5(C)[C@@H](C6=CC(=O)OC6)CC[C@]5(O)[C@@H]4CC[C@@H]3C2)OC(C)C1O[C@@H]1O[C@H](CO)[C@@H](O[C@@H]2O[C@H](CO)[C@@H](O)[C@H](O)[C@H]2O)[C@H](O)[C@H]1O` (stereo not given in full), the Potency result in assay [1], in assay [4] and in assay [5] was “inactive” throughout. The Potency in assay [3] was 77.4 nM (active); with CRL-7250, 123 nM (active); with HEK293 it was 219 nM (active); in the assay on HaCat it was 873 nM (active); in the assay on C33A, 178 nM (active); in the assay on Es-2, 398 nM (active). Besides, the Potency is 447 nM (active) in the assay on Hek293T; 1580 nM (active) with OV90; 447 nM (active) with PA-1; 224 nM (active) with Tov-21-G; 112 nM (active) in the assay with Tov112D. In addition, the activity change, negative = inhibition in assay [6] is 0.154% [at 11.6 µM]. Further, the activity change, negative = thiol reactive in [7] is -23.5% [at 11.5 µM]. Also, the activity, negative = inhibition in [8] was 1.46% [at 11.6 µM]. For the same compound, the max response with NIH3T3 is 3.23%.
In the case of `CC(C)(C)[C@]1(O)C[C@@H]2OC(=O)C[C@@]23C(=O)O[C@@H]2OC(=O)[C@@H](O)[C@]213`, the Potency result in assay [1], in assay [2], in [3], in assay [4], in assay [5] and in assay [7] was “inactive” in each case. Further, the Potency result (in [8]; with C33A; in the assay on CASKI; in the assay on Es-2; in the assay on Hek293T; in the assay on OV90) was “inactive” in each case. In addition, the Potency entry in the assay with PA-1, in the assay with Tov-21-G and in the assay on Tov112D was “inactive” in each case. The outcome in [6] was inactive. Further, the max response in the assay with CRL-7250 is 1.12%; in the assay with HEK293 it was 1.81%; in the assay with HaCat, -5.58%; in the assay on NIH3T3 it was 3.76%.
As for `CC(=O)O[C@@H]1[C@@H](O)[C@H]2O[C@@H]3C=C(C)[C@@H](O)C[C@]3(CO)[C@]1(C)[C@]21CO1`, the Potency result in assay [1], in assay [2], in assay [4], in assay [5], in [7] and in assay [8] was “inactive” each time. Moreover, the Potency was 450 nM (active) in assay [3]; 1010 nM (active) with CRL-7250; 321 nM (active) in the assay on HEK293; 3600 nM (active) with HaCat; 904 nM (active) in the assay on NIH3T3; 3550 nM (active) with C33A. Also, the Potency is 3980 nM (active) in the assay with CASKI, 2000 nM (active) with Es-2, 1410 nM (active) in the assay with OV90 and 4470 nM (active) in the assay on Tov-21-G. Besides, the outcome in [6] was inactive.
As for `COc1ccc2c3c([nH]c2c1)C(C=C(C)C)N1C(=O)C2CCCN2C(=O)C1C3` (stereo not given), the Potency entry (in assay [1]; in [2]; in assay [4]; in assay [5]; in assay [8]; in the assay on C33A) was “inactive” each time. For the same compound, the Potency result in the assay on CASKI, in the assay with Es-2, in the assay on Hek293T, with OV90, in the assay on PA-1 and in the assay on Tov-21-G was “inactive” in each case. For the same compound, the Potency result in the assay on Tov112D was “inactive”. In addition, the outcome in assay [6] was inactive. Besides, the max response with CRL-7250 was -26.7%; in the assay on HEK293, -10.4%; in the assay with HaCat, -17.6%; in the assay with NIH3T3, -20.2%.
